According to PubChem BioAssay:
Activity calls are given as the source filed them.

test: change in splice reporter luminescence, either direction, cell-based, HEK293, spliceosome inhibition project, primary screen (AID 1101); conditions: HEK293 splicing luciferase reporter, 24 h, higher = more signal, called active from +8 up or from −8 down;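 also: HEK293 cells carrying a splicing-competent luciferase reporter gene; test concentration not given here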

| SMILES | z-score |
| --- | --- |
| CCCCC(=C=CC[C@@H](O)c1ccccc1OCCO)CCO | 0.579 (inactive) |
| COc1ccc(C(O)C2C=CC3C(=O)NC(=O)C3N2Nc2ccccn2)c2ccccc12 (stereo not given) | 0.841 (inactive) |
| COc1cc(CO)cc(I)c1O[C@H]1C=C(C(=O)NCCO)C[C@@H](N(CCN2CCOCC2)C(=O)C2CCOC2)[C@@H]1O (stereo not given in full) | -0.145 (inactive) |
| COC(=O)[C@@]1(Cc2ccc(F)cc2)[C@H]2c3cc(C(=O)N(C)C)n(Cc4ccc(S(C)(=O)=O)cc4)c3C[C@H]2CN1C(=O)c1ccccc1 | 0.895 (inactive) |
| CC(=O)n1cc(C(O)C2C=CC3C(=O)N(C)C(=O)C3N2Nc2ccccc2)c2ccccc21 (stereo not given) | 1.45 (inactive) |
| O=C1O[C@H](c2ccccc2)[C@H](c2ccccc2)N2[C@H]1[C@@H](C(=O)NC[C@H](O)c1ccccc1)[C@]1(C(=O)Nc3ccccc31)[C@H]2c1ccc(OCCO)cc1 | 0.985 (inactive) |
| C=C(CCCC)C(=O)CC[C@H](OC(C)=O)c1cccc(OCCO)c1 | 1.01 (inactive) |
| COCCOC(=O)N1C(=O)[C@@]2(c3cc(C#CC4=CCCCC4)ccc31)[C@H](C(=O)Nc1nc3ccccc3s1)[C@H]1C(=O)O[C@H](c3ccccc3)[C@H](c3ccccc3)N1[C@@H]2c1ccccc1OCCO | -0.823 (inactive) |
| CN1C(=O)C2C=CC(C(O)c3cc(C(F)(F)F)cc(C(F)(F)F)c3)N(N3CCCCC3)C2C1=O (stereo not given) | 0.139 (inactive) |
| CN(C)C(=O)[C@@]1(Cc2ccccc2)N=C(c2ccc(OCCCO)cc2)O[C@H]1c1ccccc1N=[N+]=[N-] | -1.26 (inactive) |
